In the library only some 2.3% were active in any assay of this set; here they are far more common.
PAD4 FP inh: human PAD4 inhibitors, primary screen, biochemical, fluorescence polarization, 1536-well format. 330,000 compounds, 0.41% hits. recombinant PAD4, RCA probe fluorescence polarization. inhibition, % at 6.36 µM. AID 485272, 2010;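 active = percent inhibition above a cutoff equal to the mean of all tested compounds plus 3 SD, cut at about 15% in these data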;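 also: 0% = PAD4 with RCA probe and DMSO and 100% = probe without PAD4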
Target sequence (Q9UM07 whole entry, looked up): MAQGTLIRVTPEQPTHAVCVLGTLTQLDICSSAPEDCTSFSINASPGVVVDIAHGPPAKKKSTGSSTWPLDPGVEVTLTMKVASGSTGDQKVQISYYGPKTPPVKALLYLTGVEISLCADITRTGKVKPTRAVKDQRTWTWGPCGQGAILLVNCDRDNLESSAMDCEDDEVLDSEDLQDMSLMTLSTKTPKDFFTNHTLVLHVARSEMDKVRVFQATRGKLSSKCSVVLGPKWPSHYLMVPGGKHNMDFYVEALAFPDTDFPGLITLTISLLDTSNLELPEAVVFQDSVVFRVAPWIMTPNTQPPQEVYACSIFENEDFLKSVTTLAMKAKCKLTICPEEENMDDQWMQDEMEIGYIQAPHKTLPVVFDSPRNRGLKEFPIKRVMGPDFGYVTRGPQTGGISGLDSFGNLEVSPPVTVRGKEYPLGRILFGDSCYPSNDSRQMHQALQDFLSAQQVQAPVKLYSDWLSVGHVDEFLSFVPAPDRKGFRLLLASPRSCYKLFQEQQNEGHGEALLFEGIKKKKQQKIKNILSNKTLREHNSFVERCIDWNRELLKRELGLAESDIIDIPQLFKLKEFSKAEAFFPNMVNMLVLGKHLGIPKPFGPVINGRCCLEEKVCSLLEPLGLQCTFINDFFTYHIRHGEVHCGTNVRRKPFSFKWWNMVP
pPAFAH FP inh: pPAFAH enzyme inhibitors, primary screen, biochemical, fluorescence polarization, human; AID 463082, 2010; 330,000 compounds, 1.5% hits; inhibition, % at 3.39 µM; Platelet-activating factor acetylhydrolase (Homo sapiens), Q13093; recombinant pPAFAH, FP-rhodamine probe fluorescence polarization;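 active = inhibition above the mean inhibition across the screen plus 3 SD, cut at about 25% in these data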;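 also: inhibitors block binding of the rhodamine activity-based probe so polarization drops; 0% = enzyme with DMSO and 100% = wells lacking pPAFAH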
Fam108B inh: mouse Fam108B serine hydrolase inhibitors, primary screen, counter-screen for RBBP9 inhibitor project, biochemical, fluorescence polarization; AID 1947, 2009; inhibition, % at 9.51 µM; 300,000 compounds, 0.33% hits; recombinant Fam108B, FP-Rh probe fluorescence polarization;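 active = inhibition above the screen mean inhibition plus 3 SD, computed separately per campaign, cut at about 18% in these data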;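 also: inhibitors lower polarization as less probe binds the enzyme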
PME-1 primary: PME-1 inhibitors via competitive probe labeling, primary screen, biochemical, fluorescence polarization, FP-Rh probe, HTS. Protein phosphatase methylesterase 1 (Homo sapiens), Q9Y570. recombinant PME-1. inhibition, % at 5.9 µM. 320,000 compounds, 0.53% hits. AID 2130, 2009;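 active = inhibition above the campaign mean of all compounds plus 3 SD, cut at about 26% in these data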;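 also: competitive labeling of PME-1 active site by serine hydrolase directed probe; 0% = PME-1 with DMSO and 100% = wells lacking PME-1 enzyme; inhibitors block probe labeling so polarization falls and inhibition rises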
GSTO1 inh: inhibitors of recombinant GSTO1, primary screen, counter-screen for RBBP9 inhibitor project, biochemical, fluorescence polarization; Glutathione S-transferase omega-1 (Homo sapiens), P78417; activity-based probe fluorescence polarization; inhibition, % at 5.96 µM; 300,000 compounds, 1.1% hits;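 active = inhibition above the campaign mean inhibition plus 3 SD, cut at about 35% in these data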;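 also: 0% = GSTO1-1 with DMSO and 100% = wells lacking GSTO1-1 enzyme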
GSTO1 confirm: GSTO1 inhibitor hit confirmation, counter-screen for RBBP9 inhibitor project, biochemical, fluorescence polarization, triplicate | 2,400 compounds, 54% hits | shares compounds with GSTO1 inh | inhibition, % at 5.96 µM | AID 2176, 2009 | recombinant GSTO1, probe fluorescence polarization;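 active = inhibition above the primary screen's cutoff, its mean inhibition plus 3 SD, cut at about 35% in these data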;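 also: loss of polarization as inhibitors block binding of rhodamine sulfonate ester activity probe; 0% = GSTO1 with DMSO and 100% = wells lacking GSTO1 enzyme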
GSTO1 recomb ABPP: inhibitors of purified human GSTO1, late-stage follow-up, biochemical, gel ABPP, SE-Rh probe, percent inhibition; shares compounds with GSTO1 inh; recombinant GSTO1, gel ABPP SE-Rh probe fluorescence; inhibition, % at 1 µM; 130 compounds, 30% hits;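 active = inhibition of the enzyme GSTO1 above about 75%, limit read from the data; inactive = inhibition below that limit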
Active calls of the source: *.

Results for CCOC(=O)C1CCN(C(=O)c2c(C)oc3c2C(=O)c2ccccc2C3=O)CC1 ?
PAD4 FP inh: 2.8; pPAFAH FP inh: 2.2; Fam108B inh: 4.9; PME-1 primary: 1.9; GSTO1 inh: 44.5*; GSTO1 confirm: 47.6*

Results for CCN(CC)CCCNC1=C(Cl)C(=O)c2ccccc2C1=O ?
PAD4 FP inh: -9.8; pPAFAH FP inh: 4.4; Fam108B inh: 2.9; PME-1 primary: -0.3; GSTO1 inh: 65.6*; GSTO1 confirm: 47.0*

How did COc1ccc(NC(=O)CC2C(=O)Nc3ccccc3N2CC(=O)N2CCCC2)cc1 (stereo unspecified) do in these assays?
PAD4 FP inh: 1.3; pPAFAH FP inh: -2.1; PME-1 primary: 4.6

What do the screens show for `COc1cc(S(=O)(=O)N(Cc2cccnc2)Cc2ccco2)ccc1-n1cnnn1`?
PAD4 FP inh: -3.0; pPAFAH FP inh: 5.0; Fam108B inh: 4.2; PME-1 primary: 1.3; GSTO1 inh: 39.6*; GSTO1 confirm: 3.9

What do the screens show for `Brc1cc2c(cc1/C=N/Nc1nc(N3CCOCC3)nc(N3CCOCC3)n1)OCO2`?
PAD4 FP inh: -1.4; pPAFAH FP inh: 4.0; Fam108B inh: -2.0; PME-1 primary: 3.1; GSTO1 inh: -4.1

How did Cc1cc(C)c2nc(NC(=O)c3ccc(OCC4CCCO4)cc3)sc2c1 (stereo unspecified) do in these assays?
PAD4 FP inh: 3.1; pPAFAH FP inh: 1.1; Fam108B inh: 0.8; PME-1 primary: 0.6; GSTO1 inh: 2.9

Results for O=S1(=O)CCO[C@H]2Cc3ccccc3[C@H]2N1Cc1ccc(Cl)cc1 ?
PAD4 FP inh: 0.2; pPAFAH FP inh: 0.9; Fam108B inh: 1.9; PME-1 primary: 10.7; GSTO1 inh: 37.7*; GSTO1 confirm: 5.6

How did CCN(CC)c1ccc(N=Cc2cc(Br)ccc2O)cc1 do in these assays?
PAD4 FP inh: 13.5; pPAFAH FP inh: 23.9; Fam108B inh: -0.4; PME-1 primary: -0.3; GSTO1 inh: 74.3*; GSTO1 confirm: 6.0

What do the screens show for `O=C(NCC1CCCO1)c1ccc(COc2ccccc2Br)cc1` (stereo unspecified)?
PAD4 FP inh: -4.3; pPAFAH FP inh: 3.7; Fam108B inh: -3.6; PME-1 primary: 4.5; GSTO1 inh: -2.2

How did c1cc2c3c(cccc3c1)NC1(CCCCCC1)N2 do in these assays?
PAD4 FP inh: 0.1; pPAFAH FP inh: 17.5; Fam108B inh: 3.1; PME-1 primary: 1.8; GSTO1 inh: 53.2*; GSTO1 confirm: 20.8

Results for CC1CC(C)(C)Nc2ccc(OC(=O)c3ccco3)cc21 (stereo unspecified) ?
PAD4 FP inh: 0.3; pPAFAH FP inh: 4.1; Fam108B inh: 2.6; PME-1 primary: 17.1; GSTO1 inh: 43.5*; GSTO1 confirm: 5.1

How did O=C(CSc1nc2ccccc2o1)N/N=C/c1ccc(O)c(O)c1 do in these assays?
PAD4 FP inh: 2.1; pPAFAH FP inh: 13.0; Fam108B inh: 1.2; PME-1 primary: -3.2; GSTO1 inh: 56.8*; GSTO1 confirm: 11.5

How did Cc1cccc(C(C)C)c1NC(=O)Cc1ccc(S(=O)(=O)N2CCOCC2)s1 do in these assays?
PAD4 FP inh: -5.0; pPAFAH FP inh: 1.2; Fam108B inh: -4.8; PME-1 primary: 8.4; GSTO1 inh: 2.2

Results for O=C1CN(S(=O)(=O)c2ccc([N+](=O)[O-])cc2)CC(=O)N1 ?
PAD4 FP inh: -0.8; pPAFAH FP inh: 3.3; Fam108B inh: 5.9; PME-1 primary: 0.0; GSTO1 inh: 12.2

What do the screens show for `CC(C)(CNC(=O)c1ccc(-c2ccccc2Cl)o1)N1CCOCC1`?
PAD4 FP inh: -1.9; pPAFAH FP inh: 1.0; Fam108B inh: 3.4; PME-1 primary: -6.3; GSTO1 inh: -3.3

How did COCCCn1c(=O)c2ccccc2n(Cc2ccccc2)c1=O do in these assays?
PAD4 FP inh: -0.2; pPAFAH FP inh: 1.9; Fam108B inh: 0.0; PME-1 primary: 2.0; GSTO1 inh: 17.5

What do the screens show for `CCN(CC)C(=O)c1cc([N+](=O)[O-])cc2c1-c1ccc([N+](=O)[O-])cc1C2=C(C#N)C#N`?
PAD4 FP inh: -2.9; pPAFAH FP inh: 9.4; Fam108B inh: 7.6; PME-1 primary: 5.1; GSTO1 inh: 38.0*; GSTO1 confirm: 24.8

How did Cc1nnc(NC(=O)c2cc(-c3ccco3)nc3ccccc23)s1 do in these assays?
PAD4 FP inh: -8.4; pPAFAH FP inh: 27.2*; Fam108B inh: 10.7; PME-1 primary: -16.2; GSTO1 inh: 39.8*; GSTO1 confirm: 10.5

What do the screens show for `COc1ccc2nc3cccc(OC)c3nc2c1`?
PAD4 FP inh: -0.7; pPAFAH FP inh: 21.7; Fam108B inh: 8.0; PME-1 primary: -2.7; GSTO1 inh: 56.5*; GSTO1 confirm: 87.4*

Results for COC(=O)c1ccc(N)cc1O ?
PAD4 FP inh: -0.2; pPAFAH FP inh: -0.5; Fam108B inh: 3.8; PME-1 primary: 0.1; GSTO1 inh: 3.1

How did O=S(=O)(c1ccccc1)N(CC1CO1)c1ccccc1 (stereo unspecified) do in these assays?
PAD4 FP inh: 0.0; pPAFAH FP inh: 2.2; Fam108B inh: 3.2; PME-1 primary: -6.2; GSTO1 inh: 70.8*; GSTO1 confirm: 82.8*; GSTO1 recomb ABPP: 63.0

How did O=C(CCN1C(=O)/C(=C/C=C/c2ccccc2)SC1=S)Nc1nccs1 do in these assays?
PAD4 FP inh: -0.3; pPAFAH FP inh: 8.3; Fam108B inh: -0.4; PME-1 primary: -0.8; GSTO1 inh: -2.2

Results for O=C(Nc1cc(C(F)(F)F)ccc1N1CCOCC1)C1CCCO1 (stereo unspecified) ?
PAD4 FP inh: 0.4; pPAFAH FP inh: 4.9

Results for C=C(C)C(=O)NC1=NN(c2ccccc2)C(=O)C1 ?
PAD4 FP inh: 4.9; pPAFAH FP inh: -1.1; Fam108B inh: 0.9; PME-1 primary: -5.5; GSTO1 inh: 8.4

Results for O=C(Cn1cnc2ccccc2c1=O)NCCC(=O)Nc1ccc(F)cc1 ?
PAD4 FP inh: -1.7; pPAFAH FP inh: 3.2; Fam108B inh: -0.1; PME-1 primary: -3.9; GSTO1 inh: 5.0

Results for COc1ccc(OC)c(S(=O)(=O)Nc2cccc3ccccc23)c1 ?
PAD4 FP inh: 3.0; pPAFAH FP inh: -0.3; Fam108B inh: 0.1; PME-1 primary: 2.4; GSTO1 inh: -2.3

What do the screens show for `CC(=O)Nc1ccc(C(=O)N/N=C/c2ccccc2OCc2ccccc2)cc1`?
PAD4 FP inh: -3.4; pPAFAH FP inh: 2.4; Fam108B inh: -11.5; PME-1 primary: -20.7; GSTO1 inh: -13.3

What do the screens show for `CC(C)OCCCNC1=C(Cl)C(=O)c2ccccc2C1=O`?
PAD4 FP inh: -10.9; pPAFAH FP inh: -1.0; Fam108B inh: -1.5; PME-1 primary: -0.2; GSTO1 inh: 63.9*; GSTO1 confirm: 8.9

Screening data as filed in PubChem.
